Only some compounds are listed: those with a hit (about 5.5% of all), similar ones and a draw of the others.
Mito fusion yeast – qHTS Assay for Small Molecule Inhibitors of Mitochondrial Division or Activators of Mitochondrial Fusion. S. cerevisiae fusion-defective mutant growth rescue, CellTiterGlo 48 h. Potency, µM (titrated, usually from 46.1 µM), usual class: activators. 0.23% of 320,000 active; further: nearly all actives have a fitted effect of over 45% in size
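Luminescent cell viability in 1536-well qHTS format served as the measure of rescued growth in ts fusion-mutant S. cerevisiae cultured on non-fermentable YPEG for 48 hours at 37C.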
uPA surface inh – qHTS for Inhibitors of Cell Surface uPA Generation; cell surface uPA generation assay, qHTS; Potency, µM (highest dose often 38.3 µM), usual class: inhibitors; 0.31% of 330,000 active; active means well fitted inhibition curve with a large enough effect; inconclusive means small, poorly fitted or top-dose-only effect; inactive means no such curve, though single readings can be large or run the other way; tested in mouse RAW 264.7 cells; further: nearly all actives have a fitted effect of over 55% in size
Gal4-VP16 FLuc – VP16 counterscreen qHTS for inhibitors of ROR gamma transcriptional activity | Drosophila S2 Gal4-VP16 UAS-luciferase, luminescence, 20 h | Potency, µM (titrated, usually from 53.6 µM), usual class: inhibitors | 3.5% of 310,000 active;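 further: Gal4-VP16 expression switched on by copper sulfate through the metallothionein promoter; nearly all actives have a fitted effect of over 50% in size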
RORg inh – qHTS for inhibitors of ROR gamma transcriptional activity | Nuclear receptor ROR-gamma (Mus musculus), P51450 | Drosophila S2 Gal4-RORgamma UAS-luciferase reporter, 20 h | Potency, µM (doses to about 53.6 µM), hits mostly inhibitors | 5.4% of 310,000 active; further: nearly all actives have a fitted effect of over 60% in size
Target sequence (P51450 whole entry, looked up, the tested form may be a part): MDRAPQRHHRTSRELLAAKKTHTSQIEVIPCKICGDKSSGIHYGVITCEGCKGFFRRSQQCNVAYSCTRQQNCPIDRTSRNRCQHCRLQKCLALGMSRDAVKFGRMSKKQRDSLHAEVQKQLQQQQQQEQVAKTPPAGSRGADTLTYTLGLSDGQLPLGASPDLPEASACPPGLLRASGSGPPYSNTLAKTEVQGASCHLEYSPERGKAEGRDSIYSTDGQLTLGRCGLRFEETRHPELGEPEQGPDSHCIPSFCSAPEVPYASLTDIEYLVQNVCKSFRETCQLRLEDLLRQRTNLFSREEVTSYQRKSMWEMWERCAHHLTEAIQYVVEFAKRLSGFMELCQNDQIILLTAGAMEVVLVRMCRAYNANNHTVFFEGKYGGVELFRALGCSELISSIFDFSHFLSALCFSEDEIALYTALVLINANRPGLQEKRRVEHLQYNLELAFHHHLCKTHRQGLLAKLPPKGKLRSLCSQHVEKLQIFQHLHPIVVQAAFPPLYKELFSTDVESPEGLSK
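Schneider cells (Drosophila), stable Gal4 DBD–ROR gamma + UAS-luc; 1 hr cmpd preincubation; Cu2+ induction 700 uM final; 20 hr ambient; luminescence.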
a7 integrin act – qHTS for Activators of Integrin-Mediated Alleviation for Muscular Dystrophy; alpha7betagal myoblasts, beta-gal FDG fluorescence, 48 h; Potency, µM (titrated, usually from 38.3 µM), hits mostly activators; AID 624291, 2012; 0.064% of 350,000 active; further: nearly all actives have a fitted effect of over 60% in size
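alpha7betagal+/- myoblasts (passage 13, 250/well) treated 48 h at 37C with compounds at 1:260 dilution of DMSO stock. Lysed, then beta-galactosidase activity read as FDG fluorescence (ex 480/em 540) after 30 min, with pre-read for autofluorescence.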
Chronic BCR inh – qHTS Assay to Find Inhibitors of Chronic Active B-Cell Receptor Signaling; ABC-DLBCL IkBa-CBG/CBR reporter, luminescence ratio, 4 h; Potency, µM (top dose mostly 46.1 µM), hits mostly inhibitors; 0.05% of 340,000 active; active means well fitted inhibition curve with a large enough effect in the signal ratio, with a control signal flat, not every such curve was filed as active; inconclusive means small, poorly fitted or top-dose-only effect, or effect the other way, or a change in a side signal; the % refers to the signal ratio
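Compounds up to 46 uM were incubated four hours with TMD8 cells whose green CBG68 luciferase is fused to IkappaBalpha; red CBR luminescence normalised the signal, and concentration-effect curves were fitted to fusion, red and ratio data.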
A number is an active result; [ ] = another dose, or the depositor's remark. Unless noted, the call rests on the fitted dose curve; in most records, active means well fitted curve in the direction sought with a large enough effect; inconclusive means small, poorly fitted or top-dose-only effect, or another doubt; inactive means no such curve, though single readings can be large; an effect the other way counts as inactive or inconclusive.

Screening C/C(=N\N1C(=O)c2ccccc2NC1c1ccccc1)c1ccccc1O (stereo not given) returned Mito fusion yeast inactive, uPA surface inh inactive, Gal4-VP16 FLuc 2.82µM, RORg inh 0.562µM, a7 integrin act inactive and Chronic BCR inh inactive.
CCCC(=O)NC(c1ccc(C(C)C)cc1)c1ccc2cccnc2c1O (stereo not given) was read as Mito fusion yeast inactive, uPA surface inh inactive, Gal4-VP16 FLuc 2.8µM, RORg inh 2.2µM, a7 integrin act inactive and Chronic BCR inh inconclusive.
O=C(O)c1ccccc1C(=O)Nc1ccccc1 was read as Mito fusion yeast inactive, Gal4-VP16 FLuc inactive, RORg inh inactive, a7 integrin act inactive and Chronic BCR inh inconclusive.
For O=C(Cc1ccc(Cl)cc1Cl)Nc1ccncc1Cl the results were Mito fusion yeast inactive, uPA surface inh inactive, Gal4-VP16 FLuc 5.62µM, RORg inh inactive, a7 integrin act inactive and Chronic BCR inh inactive.
For COc1ccc(NC(=S)NC(NC(=O)c2cccc(Cl)c2)C(Cl)(Cl)Cl)c([N+](=O)[O-])c1 (stereo not given) the results were Mito fusion yeast inactive, uPA surface inh inactive, Gal4-VP16 FLuc inconclusive, RORg inh inconclusive, a7 integrin act inactive and Chronic BCR inh inconclusive.
For O=C(N/N=C/c1ccc2ncccc2c1)c1cc(-c2cccs2)nc2ccccc12 the results were Mito fusion yeast inactive, uPA surface inh inconclusive, Gal4-VP16 FLuc inactive, RORg inh inactive, a7 integrin act inactive and Chronic BCR inh inactive.
CCOC(=O)c1cnc(-n2nc(C)cc2C)nc1NCc1ccccc1 was read as Mito fusion yeast inactive, uPA surface inh inactive, Gal4-VP16 FLuc 2.5µM, RORg inh 1.4µM, a7 integrin act inactive and Chronic BCR inh inactive.
Screening Cn1c(/C=N/NC(=O)c2ccccc2)nc2ccccc21 returned Mito fusion yeast inactive, uPA surface inh inactive, Gal4-VP16 FLuc inactive, RORg inh 13µM, a7 integrin act inactive and Chronic BCR inh inconclusive.
`CCOc1ccc(C(=O)NCC(=O)Nc2ccc(N3CCOCC3)cc2)cc1OCC` gave Mito fusion yeast inactive, uPA surface inh inactive, Gal4-VP16 FLuc inactive, RORg inh inactive, a7 integrin act inactive and Chronic BCR inh inactive.
Screening FC(F)Sc1ccc(NC(=S)NC2CCCC2)cc1 returned Mito fusion yeast inactive, uPA surface inh inactive, Gal4-VP16 FLuc inconclusive, RORg inh 11µM, a7 integrin act inactive and Chronic BCR inh inconclusive.
For COC(=O)C1C(O)CC[C@@H]2CN3CCc4c([nH]c5ccccc45)C3C[C@@H]12 (stereo not given in full) the results were Gal4-VP16 FLuc inactive and RORg inh inactive.
For CCc1ccc(NC(=S)N2CCN(S(=O)(=O)c3ccccc3)CC2)cc1 the results were Mito fusion yeast inactive, uPA surface inh inactive, Gal4-VP16 FLuc inconclusive, RORg inh 17.8µM, a7 integrin act inconclusive and Chronic BCR inh inactive.
For COc1cc2[nH]c3c(N4CCN(c5ccccn5)CC4)ncnc3c2cc1OC the results were Mito fusion yeast inactive, uPA surface inh inactive, Gal4-VP16 FLuc 17.8µM, RORg inh inconclusive, a7 integrin act inactive and Chronic BCR inh inconclusive.
Cc1ccc(C(=O)NC(C#N)=C(Cl)Cl)cc1 was read as Mito fusion yeast inactive, uPA surface inh inactive, Gal4-VP16 FLuc 10µM, RORg inh 8.9µM, a7 integrin act inactive and Chronic BCR inh inconclusive.
Screening Cc1nn(C)cc1/C=N/NC(=O)CSc1ccccn1 returned Mito fusion yeast inactive, uPA surface inh inactive, Gal4-VP16 FLuc inactive, RORg inh inactive, a7 integrin act inactive and Chronic BCR inh inconclusive.
Screening COc1cc(CNCc2ccc(C(=O)O)cc2)ccc1OCc1ccc(F)cc1 returned Mito fusion yeast inactive, uPA surface inh inactive, Gal4-VP16 FLuc inactive, RORg inh inactive, a7 integrin act 4.5µM and Chronic BCR inh inactive.
`CCCC(=O)NC(=S)Nc1cccc(Cl)c1N1CCCCC1` gave Mito fusion yeast inactive, Gal4-VP16 FLuc 1µM, RORg inh 0.63µM, a7 integrin act inactive[7.66 µM] and Chronic BCR inh inactive.
Screening O=C1C[C@@H](c2ccc(O)cc2)Oc2cc(O[C@@H]3O[C@H](CO)[C@@H](O)[C@H](O)[C@H]3O)cc(O)c21 returned Gal4-VP16 FLuc inactive and RORg inh inactive.
Cc1cc(C(=O)COC(=O)c2ccc[nH]c2=O)c(C)n1-c1ccc(F)cc1 was read as Mito fusion yeast inactive, uPA surface inh inactive, Gal4-VP16 FLuc 7.08µM, RORg inh 10µM, a7 integrin act inactive and Chronic BCR inh inactive.
Screening O=C(NCc1ccccc1)C(=O)Nc1nc(C23CC4CC(CC(C4)C2)C3)cs1 returned Mito fusion yeast inactive, uPA surface inh inactive, Gal4-VP16 FLuc 7.08µM, RORg inh 7.94µM, a7 integrin act inactive and Chronic BCR inh inactive.
For CC(C)C(=O)N(Cc1ccc(F)cc1)Cc1nc2ccccc2c(=O)[nH]1 the results were Mito fusion yeast inactive, uPA surface inh inactive, Gal4-VP16 FLuc inactive, RORg inh 11.2µM, a7 integrin act inconclusive and Chronic BCR inh inactive.
Screening Cc1cccc2c1NC(=O)/C2=C\C(=O)c1cccs1 returned Mito fusion yeast inactive, uPA surface inh inactive, Gal4-VP16 FLuc inconclusive, RORg inh 7.1µM, a7 integrin act inactive and Chronic BCR inh inconclusive.
`Oc1ccc(Br)cc1-c1cc(-c2ccc(Cl)cc2)n[nH]1` gave Mito fusion yeast inactive, uPA surface inh inactive, Gal4-VP16 FLuc inconclusive, RORg inh inconclusive, a7 integrin act inactive and Chronic BCR inh inconclusive.
For CCOc1cc(C(=O)Nc2cc(C)ccn2)cc(OCC)c1OCC the results were Mito fusion yeast inactive, uPA surface inh inactive, Gal4-VP16 FLuc inconclusive, RORg inh 16µM, a7 integrin act inactive and Chronic BCR inh inconclusive.
For COc1cccc(/C=C2/SC(=S)N(CCC(=O)N3CCOCC3)C2=O)c1 the results were Mito fusion yeast inactive, Gal4-VP16 FLuc inconclusive, RORg inh inconclusive, a7 integrin act inactive and Chronic BCR inh inactive.
Screening C[C@@H](C(=O)Cc1ccc2ccccc2c1)[C@@H]1C[C@@]1(C)[C@@H](NP(=O)(c1ccccc1)c1ccccc1)c1ccccc1 returned Gal4-VP16 FLuc inactive and RORg inh inactive.
Screening Cc1ccc(/C=C/C2=C[C@]3(C)C[C@]2(C)[C@H](c2ccc(C)cc2)CC3=O)cc1 returned Gal4-VP16 FLuc inactive and RORg inh inactive.
`CCC(=O)NC(c1cc(Cl)c2cccnc2c1O)C(C)C` (stereo not given) gave Mito fusion yeast inactive, uPA surface inh inconclusive and Chronic BCR inh inactive.
Screening CNC(=O)C1CCC(=O)N1Cc1ccccc1Cl (stereo not given) returned Mito fusion yeast inactive, Gal4-VP16 FLuc inactive, RORg inh inactive, a7 integrin act inactive and Chronic BCR inh inactive.
For O=C(NC1CCCCCC1)C(=O)NC1CC1 the results were Mito fusion yeast inactive, uPA surface inh inactive, Gal4-VP16 FLuc inactive, RORg inh inactive, a7 integrin act inactive and Chronic BCR inh inactive.
